Measurements: ChEMBL document CHEMBL3433997, “St. Jude Leishmania screening dataset” (2016)

How the values were obtained:
Type in all cases: functional
[1] = molecular target: Solute carrier family 2, facilitated glucose transporter member 1 (Homo sapiens) (UniProt P11166); assay: ST_JUDE_LEISH: Cytotoxicity at 2uM final concentration against transgenic Leishmania Mexicana promastigotes LmGLUT1 that are glucose transport deficient and complemented with the human glucose transporter GLUT1. Activity is measured by DNA content using SYBR green in vitro
Sequence of Solute carrier family 2, facilitated glucose transporter member 1 (Homo sapiens) (P11166 whole entry): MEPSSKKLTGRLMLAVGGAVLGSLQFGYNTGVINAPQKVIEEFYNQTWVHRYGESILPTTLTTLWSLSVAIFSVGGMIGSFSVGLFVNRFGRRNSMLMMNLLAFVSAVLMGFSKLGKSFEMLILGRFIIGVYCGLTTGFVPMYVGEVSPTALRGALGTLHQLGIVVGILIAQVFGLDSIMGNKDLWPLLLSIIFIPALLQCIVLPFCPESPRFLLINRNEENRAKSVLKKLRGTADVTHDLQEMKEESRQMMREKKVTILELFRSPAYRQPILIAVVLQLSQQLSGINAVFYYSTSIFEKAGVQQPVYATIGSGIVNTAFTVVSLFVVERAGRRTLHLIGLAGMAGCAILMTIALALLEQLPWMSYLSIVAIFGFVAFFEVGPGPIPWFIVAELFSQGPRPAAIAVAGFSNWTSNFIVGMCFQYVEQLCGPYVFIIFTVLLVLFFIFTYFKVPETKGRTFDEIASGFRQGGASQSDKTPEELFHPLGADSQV

[2] = molecular target: Hexose transporter 1 (Plasmodium falciparum) (UniProt O97467); assay: ST_JUDE_LEISH: Cytotoxicity at 2uM final concentration against transgenic Leishmania Mexicana promastigotes LmPfHT that are glucose transport deficient and complemented with the Plasmodium falciparum hexose transporter. Activity is measured by DNA content using SYBR green in vitro
[3] = molecular target: Glucose transporter (Leishmania mexicana) (UniProt O61059); assay: ST_JUDE_LEISH: Cytotoxicity at 2uM final concentration against transgenic Leishmania Mexicana promastigotes LmGT2 that are glucose transport deficient and complemented with the L. Mexicana glucose transporter 2. Activity is measured by DNA content using SYBR green in vitro

**Q.** Which inhibition [1] does the source give for `O=C(CNC(=O)c1ccc(O)cc1)Nc1cccc(-c2cccc(-c3nc4cc(C(F)(F)F)ccc4[nH]3)c2)c1` here?
**A.** 3.81%

**Q.** And the inhibition [2]?
**A.** 4.39%

**Q.** And the inhibition [3]?
**A.** 2.15%

**Q.** Which results are given for `CCCN(CCC)CCCNc1ccc(C(=O)Nc2ccc(C)c(F)c2)cc1[N+](=O)[O-]`?
**A.** inhibition [1]: 76.3%; inhibition [2]: 74.6%; inhibition [3]: 74%

**Q.** Which inhibition [1] does the source give for `COc1ccccc1C1CCN(C2CCC(NC(=O)/C=C/c3cc(C(F)(F)F)ccc3F)CC2)CC1` (stereo not given) here?
**A.** 2.98%

**Q.** What about the inhibition [2] of the same molecule?
**A.** 2.36%

**Q.** What about the inhibition [3] of the same molecule?
**A.** 3.14%

**Q.** What does the source list for `CC(=O)N(C)c1cccc(C(=O)Nc2cccc(-c3ccc(-c4nc5cc(C(F)(F)F)ccc5[nH]4)cc3)c2)c1`?
**A.** inhibition [1]: 4.32%; inhibition [2]: 4.03%; inhibition [3]: 4.63%

**Q.** For `COc1cccc2c(NCc3ccccc3)nc(NCCCN3CCCCC3C)nc12` (stereo not given), which inhibition [1] is on record?
**A.** 67.7%

**Q.** What about the inhibition [2] of the same molecule?
**A.** 50.8%

**Q.** What about the inhibition [3] of the same molecule?
**A.** 13.1%

**Q.** Which results are given for `CCOc1ccc(C(C)NC(=O)Nc2ccccc2)cc1OCC` (stereo not given)?
**A.** inhibition [1]: 4.28%; inhibition [2]: 2.66%; inhibition [3]: 2.96%

**Q.** Which inhibition [1] does the source give for `FC(F)(F)c1cccc(-c2cc(NCCCn3ccnc3)nc(-c3ccncc3)n2)c1` here?
**A.** -3.57%

**Q.** What about the inhibition [2] of the same molecule?
**A.** -1.14%

**Q.** And the inhibition [3]?
**A.** -0.33%

**Q.** Which results are given for `COc1cccc(-c2[nH]c3ccccc3c2CN2CCC(c3c(C)cccc3C)CC2)c1`?
**A.** inhibition [1]: 2.03%; inhibition [2]: 2.95%; inhibition [3]: -1.74%

**Q.** Which results are given for `Cc1[nH]c(C)c(-c2ccc(OCc3cc(F)cc(F)c3)nc2)c(=O)c1Br`?
**A.** inhibition [1]: 3.26%; inhibition [2]: 5.62%; inhibition [3]: 0.58%

**Q.** Which results are given for `CCN(CC(C)O)C(=O)c1ccc(-c2cccc(-c3nc4cccc(C)c4[nH]3)c2)cc1` (stereo not given)?
**A.** inhibition [1]: 0.34%; inhibition [2]: 1.63%; inhibition [3]: 0.11%

**Q.** Which results are given for `COc1ccc2c(NN=Cc3cccc(C)n3)ccnc2c1`?
**A.** inhibition [1]: 4.32%; inhibition [2]: 5.22%; inhibition [3]: 5.4%

**Q.** Which results are given for `Nc1ncc(-c2ccsc2)c2ccc(-c3cc(NCc4ccccc4)ncn3)cc12`?
**A.** inhibition [1]: 10.1%; inhibition [2]: 8.31%; inhibition [3]: 7.39%

**Q.** Which results are given for `COc1ccc(-c2ccc(NC(=O)c3ccc(C#N)cc3)cc2)cc1CNC(C)C`?
**A.** inhibition [1]: 4.24%; inhibition [2]: 3.24%; inhibition [3]: 2.38%

**Q.** What does the source list for `Cc1cccc(CNc2nc(C)cc(NCCC(=O)Nc3ccccc3)n2)c1`?
**A.** inhibition [1]: 10.3%; inhibition [2]: 11.3%; inhibition [3]: 5.57%

**Q.** How did the inhibition [1] turn out when `O=C(Nc1ccc(-c2ccc(-c3nc4ccccc4[nH]3)s2)cc1)c1ccncc1` was run?
**A.** 12.7%

**Q.** And the inhibition [2]?
**A.** 8.04%

**Q.** And the inhibition [3]?
**A.** 5.66%

**Q.** What does the source list for `O=C(Nc1ccc(C(F)(F)F)cc1)NC1CCN(c2ccnc3cc(Cl)ccc23)CC1`?
**A.** inhibition [1]: 6.47%; inhibition [2]: 6.26%; inhibition [3]: 4.68%

**Q.** `O=C(C1COc2ccccc2O1)N(CCCn1ccnc1)Cc1csc(-c2ccc(CNCc3ccccc3)cc2)n1` (stereo not given) was tested. Which inhibition [1] did it give?
**A.** 3.99%

**Q.** And the inhibition [2]?
**A.** 4.14%

**Q.** And the inhibition [3]?
**A.** 2.05%

**Q.** Which results are given for `CC(=O)Nc1cccc(C(=O)Nc2cccc(-c3ccc(-c4nc5cc(C(F)(F)F)ccc5[nH]4)s3)c2)c1`?
**A.** inhibition [1]: 0.34%; inhibition [2]: 0.52%; inhibition [3]: 0.89%

**Q.** Which results are given for `CC1(C)N=C(N)N=C(N)N1c1ccc(I)cc1`?
**A.** inhibition [1]: 5.79%; inhibition [2]: 5.57%; inhibition [3]: 6.6%

**Q.** Which inhibition [1] does the source give for `Cn1c(N)c(C(=O)CSc2ncc(-c3ccc(F)cc3)n2Cc2ccccc2)c(=O)n(C)c1=O` here?
**A.** 2.53%

**Q.** And the inhibition [2]?
**A.** 1.62%

**Q.** And the inhibition [3]?
**A.** 3.15%

**Q.** For `CC(C)(CN)c1cc(-c2ccc(Cl)c(O)c2)c(-c2ccncc2)o1`, which inhibition [1] is on record?
**A.** 0.01%

**Q.** What about the inhibition [2] of the same molecule?
**A.** 3.22%

**Q.** And the inhibition [3]?
**A.** 1.62%

**Q.** For `CCn1c2ccccc2c2cc(Cc3cnc(N)nc3N)ccc21`, which inhibition [1] is on record?
**A.** 9.49%

**Q.** And the inhibition [2]?
**A.** 8.51%

**Q.** And the inhibition [3]?
**A.** 3.47%

**Q.** Which inhibition [1] does the source give for `CN(C)CCOc1ccc(NC(=O)NC(C)(C)c2nc(-c3ccc(Cl)c(O)c3)c(-c3ccncc3)[nH]2)cc1` here?
**A.** -2.42%

**Q.** What about the inhibition [2] of the same molecule?
**A.** -2.62%

**Q.** And the inhibition [3]?
**A.** -2.59%

**Q.** Which results are given for `CC(C)(C)CC(C)(C)c1ccc(O)c(C(=O)Nc2cccc([N+](=O)[O-])c2)c1`?
**A.** inhibition [1]: 1.48%; inhibition [2]: 2.51%; inhibition [3]: 1.44%

**Q.** Which inhibition [1] does the source give for `Cc1cccc2nc(-c3ccc(-c4cccc(NC(=O)COc5ccccc5C(N)=O)c4)s3)[nH]c12` here?
**A.** 9.69%

**Q.** What about the inhibition [2] of the same molecule?
**A.** 9.14%

**Q.** What about the inhibition [3] of the same molecule?
**A.** 6.9%

**Q.** With `COc1ccc2nc3cc(Cl)ccc3c(NCCCO)c2c1` as the molecule, how does the inhibition [1] read?
**A.** 0.97%

**Q.** What about the inhibition [2] of the same molecule?
**A.** 0.85%

**Q.** And the inhibition [3]?
**A.** 2.01%

**Q.** For `COc1ccc(CN2CCCC(C(=O)c3ccc(C(F)(F)F)cc3)C2)c(O)c1` (stereo not given), which inhibition [1] is on record?
**A.** 4.79%

**Q.** And the inhibition [2]?
**A.** 4.48%

**Q.** And the inhibition [3]?
**A.** 3.56%

**Q.** What does the source list for `Cc1cc(F)ccc1-c1nc(NCC(O)CNCCc2ccccc2)nc2c1ccc(=O)n2-c1c(F)cccc1F` (stereo not given)?
**A.** inhibition [1]: 5.26%; inhibition [2]: 4.59%; inhibition [3]: 6.47%

**Q.** How did the inhibition [1] turn out when `C=CCOc1ccc(C(=O)Nc2nonc2-c2ccc(OC)c(OC)c2)cc1` was run?
**A.** 1%

**Q.** And the inhibition [2]?
**A.** 1.23%

**Q.** What about the inhibition [3] of the same molecule?
**A.** 1.78%

**Q.** Which results are given for `OC(CNc1ccnc(Nc2cccc(Cl)c2)n1)c1cccc(C(F)(F)F)c1` (stereo not given)?
**A.** inhibition [1]: 14.4%; inhibition [2]: 11.6%; inhibition [3]: 4.06%

**Q.** What does the source list for `N#Cc1ccc(-c2cnc3ccc(NCc4ccc(S(N)(=O)=O)cc4)nn23)cc1`?
**A.** inhibition [1]: 2.42%; inhibition [2]: 1.16%; inhibition [3]: 0.38%

**Q.** What does the source list for `COc1ccc(NC(=O)C2CCN(CCCCCNC(=O)/C=C/c3ccc(Cl)c(Cl)c3)CC2)cc1`?
**A.** inhibition [1]: 2.19%; inhibition [2]: 2.22%; inhibition [3]: 2.85%

**Q.** How did the inhibition [1] turn out when `CC(C)(C)c1ccc(OCC(=O)NC2CCN(c3ccnc4cc(Cl)ccc34)C2)cc1` (stereo not given) was run?
**A.** 0.64%

**Q.** What about the inhibition [2] of the same molecule?
**A.** 0.05%

**Q.** And the inhibition [3]?
**A.** -1.09%

**Q.** What does the source list for `CC(CN(C)C)C(=O)Nc1ccc(-c2cccc(-c3nc4cc(C(F)(F)F)ccc4[nH]3)c2)cc1` (stereo not given)?
**A.** inhibition [1]: 1.9%; inhibition [2]: 1.89%; inhibition [3]: -2.14%

**Q.** For `O=C(/C=C/c1ccc(Cl)c(Cl)c1)NCCCCCN1CCC(NC(=O)Nc2cccc(Cl)c2Cl)CC1`, which inhibition [1] is on record?
**A.** -2.33%

**Q.** And the inhibition [2]?
**A.** -0.39%

**Q.** What about the inhibition [3] of the same molecule?
**A.** 6%
